# Compound activity: PubChem, National Center for Advancing Translational Sciences (NCATS)
# Sfp PPTase inh: inhibitors of Bacillus subtilis Sfp phosphopantetheinyl transferase | 310,000 compounds, 3.5% hits | Biochemical Sfp PPTase activity, qHTS | Q9F4F7 | Potency, µM, inactives show largest response in the series, negative = inhibition, most hits filed as inhibitors;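 note: the enzyme is Sfp with the accession as filed and its product quenches rhodamine fluorescence; potency is the fitted concentration of half-maximal effect; 0% = enzyme reaction without inhibitor and -100% = no enzyme wells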
#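 After 15 min at room temperature with compound, 15 nM Sfp received 5 uM rhodamine-CoA plus 12.5 uM BHQ-2-ybbR (50 mM Hepes pH 7.6, 10 mM MgCl2). Rate came from the fluorescence difference over 30 min, ex 525/em 598 nm.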
# PLK1 PBD inh: blocks phosphopeptide binding to human PLK1 polo-box domain. 360,000 compounds, 2.8% hits. Plk1 PBD binding of FITC phosphopeptide, fluorescence polarization. AID 720504. P53350. Potency, µM, for inactives: max response, negative = inhibition, hits mostly inhibitors; note: potency is the fitted concentration of half-maximal effect; series mostly up to about 57 µM; nearly all actives have a fitted effect of over 65% in size
# MmCpn inh: blocks the Methanococcus maripaludis chaperonin Mm-Cpn; 330,000 compounds, 0.031% hits; purified Mm-Cpn ATPase, ADP Transcreener TR-FRET; Potency, µM (highest dose often 76.9 µM), for the others: at the highest dose activity, negative = inhibition, hits mostly inhibitors; AID 504842; note: potency is the fitted concentration of half-maximal effect; nearly all actives have a fitted effect of over 80% in size
#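 ATP (10 uM final) was added to archaeal chaperonin (25 nM final) after 10 min exposure to test compound at 37°C; after 30 min further incubation, ADP was detected by competitive TR-FRET.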
# G9a block: G9a (human) methyltransferase inhibition. Q96KQ7. G9a H3K9 monomethylation, AlphaScreen, 2 h. Potency, µM (series often up to 102 µM), for the others: at the top dose activity, negative = inhibition, most hits filed as inhibitors. 350,000 compounds, 8.8% hits; note: potency is the fitted concentration of half-maximal effect; nearly all actives have a fitted effect of over 75% in size
# Target sequence (Q96KQ7 913-1193 limits assumed): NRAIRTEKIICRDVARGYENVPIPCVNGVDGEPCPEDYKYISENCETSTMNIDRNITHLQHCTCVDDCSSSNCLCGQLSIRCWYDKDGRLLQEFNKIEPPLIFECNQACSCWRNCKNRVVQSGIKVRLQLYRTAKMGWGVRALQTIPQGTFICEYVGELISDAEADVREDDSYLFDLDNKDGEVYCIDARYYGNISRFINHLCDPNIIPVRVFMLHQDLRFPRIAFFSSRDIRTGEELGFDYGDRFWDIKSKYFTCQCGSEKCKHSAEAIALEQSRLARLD
#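 Compounds were preincubated with 20 nM G9a for 15 min, after which biotinylated H3K9 peptide (500 nM) and SAM (20 uM) started a 2 h room-temperature reaction. Monomethylated product was quantified by antibody-based AlphaScreen chemiluminescence.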
# VDR inh: inhibitors of human vitamin D receptor. VDR-SRC2-3 peptide fluorescence polarization, 2 h. P11473. AID 504847. 400,000 compounds, 0.93% hits. Potency, µM, for inactives: max response, negative = inhibition, actives largely listed as inhibitors; note: potency is the fitted concentration of half-maximal effect
# Target sequence (P11473 whole entry, looked up): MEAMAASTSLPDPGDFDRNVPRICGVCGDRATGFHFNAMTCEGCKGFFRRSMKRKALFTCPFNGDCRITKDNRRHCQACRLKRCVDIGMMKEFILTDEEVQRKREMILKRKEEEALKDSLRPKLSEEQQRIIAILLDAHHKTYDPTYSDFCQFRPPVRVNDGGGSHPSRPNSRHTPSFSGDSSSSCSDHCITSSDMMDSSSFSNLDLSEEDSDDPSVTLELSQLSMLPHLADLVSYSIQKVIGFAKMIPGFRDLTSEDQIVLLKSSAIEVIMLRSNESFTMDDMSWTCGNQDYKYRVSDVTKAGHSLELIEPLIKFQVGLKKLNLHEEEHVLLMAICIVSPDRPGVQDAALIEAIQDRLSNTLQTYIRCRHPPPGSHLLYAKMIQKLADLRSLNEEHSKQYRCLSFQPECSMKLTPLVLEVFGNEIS
#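 After 23 nl compound addition and a short centrifugation, plates sat for 2 hours at ambient temperature; polarization of fluorescence then indicated loss of VDR binding to peptide SRC2-3.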
# CCT chaperon mod: changes cytosolic chaperonin activity | purified chaperonin ATPase assay, HTRF ADP detection, 30 min | 360,000 compounds, 0.3% hits | activity change, % (concentration not given with the values), hits read low; in the data active = activity change below about -30%
#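 We incubate TRiC, 40 or 20 nM final, with library compounds at 76 uM and 10 uM ATP for 30 min at 37 °C. ADP formed is detected with Transcreener HTRF reagents after 30 min at room temperature.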
# The depositor's hits bear a star; u = inconclusive; x = no result given; [ ] = remark or other dose. Only some compounds are listed: those with a hit (about 10% of all), similar ones and a draw of the others. Unless noted, calls come from the whole dose curve; as a rule, active = well fitted curve in the direction sought with a large enough effect; inconclusive = small, poorly fitted or top-dose-only effect, or another doubt; inactive = no such curve, though single readings can be large; an effect the other way counts as inactive or inconclusive. Unless noted, % is set by controls: 0 for no effect and ±100 for the full control effect.
SMILES,Sfp PPTase inh,PLK1 PBD inh,MmCpn inh,G9a block,VDR inh,CCT chaperon mod
O=C(Cn1cccc1C(=O)c1ccccc1)NCc1cccc(Cl)c1,-3%,24µM*,-3%,-1%,-21%,0
c1csc(C2C3=C(Nc4ncnn42)c2ccccc2OC3)c1 (stereo not drawn),50µM*,-24%,1%,u,6%,-1
Cc1ccc(S(=O)(=O)n2ccc3c2CCCC3=O)cc1,-1%,27µM*,1%,4%,u,-2
O=C(Nc1sc2c(c1C(=O)NC1CC1)CCCCCC2)c1ccco1,40µM*,-22%,-3%,u,18%,-2
COc1ccccc1N1CCN(C(=O)C2CCN(C(=O)c3ccccc3Cl)CC2)CC1,2%,-9%,-6%,x,-1%,1
CCOC(=O)C(=Cc1ccc(-n2cncn2)cc1)C(=O)OCC,-20%,u,-5%,u,16µM*,4
COc1ccc(C(=O)NC2CCCCCCC2)cc1OC,x,-17%,x,x,-12%,-2
CCN(CC)CCOC(=O)c1ccc(NC(=O)CCCN2C(=O)S/C(=C/c3ccc(OC)cc3)C2=S)cc1,-21%,3%,-6%,40µM*,7%,1
COc1ccc(C(=O)/C=C/c2ccc(N3CCCCC3)c([N+](=O)[O-])c2)c(OC)c1,-11%,4%,0%,8.9µM*,u,1
Cc1cccc(NC2CNC(=O)NC2=O)c1 (stereo not drawn),x,-8%,x,x,-14%,-2
COc1cc(NC(=O)C(CCSC)NS(=O)(=O)c2ccc3c(c2)oc(=O)n3C)cc(OC)c1 (stereo not drawn),x,x,x,6%[59 µM],-1%,x
COc1ccc(OC)c(NC(=O)c2cc(C3CC3)nc3c2c(C)nn3-c2ccc(C)cc2)c1,x,x,x,-31%[59 µM],8%,x
CCc1nc2ccc(C(=O)NCCc3ccco3)cc2nc1CC,-8%,-19%,-1%,-28%,-4%,1
O=C(CSc1nnc(-c2ccc(Cl)cc2)n1Cc1ccco1)c1cccs1,22µM*,-25%,u,u,-25%,0
Cc1ccc(-c2nnc(Nc3ccc(C(=O)N(C)C)cc3)c3ccccc23)cc1S(=O)(=O)N(C)C,x,x,x,1%[59 µM],-19%,x
CSc1ccc(CCNC(=O)c2sc3ncccc3c2-n2cccc2)cc1,x,x,x,-34%[59 µM],5%,x
COc1cc(/C=C2\C(=N)N3N=C(S(C)(=O)=O)SC3=NC2=O)ccc1OC(=O)c1cccs1,-20%,u,2%,-25%,-2%,-1
Cc1cccc2sc(N(CCCN3CCOCC3)C(=O)CS(=O)(=O)c3ccc(F)cc3)nc12,x,4%,-1%,56µM*,10%,0
Cc1ccccc1-n1c(-c2ccc(Br)o2)n[nH]c1=S,x,-3%,x,x,-10%,-1
CCC(=O)Nc1ccc2c(c1)nc1n2CCN(C2CCCCC2)C1,-11%,u,-2%,u,-13%,1
COc1cc2c(cc1OC)CN(c1ccc3ccccc3n1)CC2,56µM*,-13%,-3%,u,8%,0
COc1cc2c(cc1OC)CN(C(=O)c1cccc([N+](=O)[O-])c1)CC2,18%,27µM*,2%,19%[12.7 µM],79µM*,-1
COc1cc2[nH]c(=O)n(Cc3ccc(C(=O)NCc4ccccc4)cc3)c(=O)c2cc1OC,x,x,x,5%[59 µM],-6%,x
Cc1ccccc1NC(=O)COC(=O)c1ccccc1SCC(=O)N1CCCC1,3%,-15%,-9%,u,-5%,-4
S=c1[nH]nc(C2CCCCC2)n1/N=C/c1c(Cl)cccc1Cl,-10%,30µM*,3%,3.5µM*,-4%,-1
SMILES,Sfp PPTase inh,PLK1 PBD inh,MmCpn inh,G9a block,VDR inh,CCT chaperon mod
C/C(CC(=O)Nc1cc(Cl)ccc1Cl)=N\NC(N)=S,35µM*,-9%,1%,3%[12.7 µM],-14%,2
N#C/C(=C\c1cn(CC(=O)O)c2ccccc12)C(=O)NCc1ccccc1,3%,-11%,-4%,45µM*,25%,1
CCN1CCN(c2ccc(S(=O)(=O)N3CCOCC3)cc2NC(=O)c2cc(Cl)nc3ccccc23)CC1,x,-2%,1%,45µM*,8%,-12
O=C1NN(c2cccc(Br)c2)C(=O)/C1=C/c1ccc(-c2cc([N+](=O)[O-])ccc2O)o1,16%,19µM*,1%,-156%[59 µM],-16%,-4
O=C1c2ccccc2C(=O)N1CCSc1nncs1,19%,-3%,3%,14%[2.33 µM],19%,4
Cc1cccc(CNc2ncnc3ccc(-c4ccc(C(=O)N(C)C)cc4)cc23)c1,4%,x,x,x,3%,x
CCOc1ccccc1NS(=O)(=O)c1cnc(N)nc1,x,x,x,10%[59 µM],-8%,x
O=C(CN1C=NS(=O)(=O)c2ccccc21)Nc1ccccc1F,x,x,x,1%[59 µM],4%,x
CCCn1nc(-c2ccccc2)c2nc3ccccc3nc21,19%,17µM*,-2%,92%[59 µM],3%,-2
CCS(=O)(=O)N1CCc2cc(C(=O)NCCc3ccc(OC)c(OC)c3)ccc21,x,x,x,u,21%,x
Cc1ccc(-n2c(=O)[nH]c3c(C(N)=O)nc(-c4ccc(C)o4)nc32)cc1,45µM*,-13%,-1%,u,8%,2
CC(C)c1nnc2c(N(C)S(=O)(=O)c3ccccc3)nc3ccccc3n12,1%,-7%,-1%,-1%,8%,0
CCN(CC)CCCNC(=O)c1cnc(SC)nc1-c1ccccc1,x,x,x,-16%[59 µM],7%,x
CCOC(=O)C1CCCN(Cc2nc(N)nc(Nc3ccc(Cl)cc3)n2)C1 (stereo not drawn),10%,-23%,-2%,u,-9%,-3
CCCOC(=O)CCCN1C(=O)/C(=C2\SC(=S)N(CCCC(=O)OCCC)C2=O)SC1=S,-8%,-2%,0%,1.1µM*,0%,2
CC(C)C(c1nnnn1C(C)(C)C)N1CCN(c2cccc(Cl)c2)CC1 (stereo not drawn),8%,3µM*,-1%,3%[59 µM],-3%,2
COc1ccc(CNC(=O)CC2C[C@H](C(=O)N3CCOCC3)[C@@]3(CCC4CCCC4)c4[nH]c5ccccc5c4CCN3C2=O)cc1OC (stereo partly drawn),x,-18%,-3%,x,-25%,-3
O=C(O)COc1ccc(-c2nccc(-c3ccccn3)n2)cc1,u,19µM*,-1%,u,-29%,0
CCOc1ccc(-c2cn(-c3cccc(SC)c3)c(=O)[nH]2)cc1,-9%,-7%,-2%,28µM*,-5%,-1
N#CC1(NC(=O)CSc2nnc(-c3ccccc3F)o2)CCCCC1,x,u,-2%,40µM*,-1%,-1
O=C(NCc1ccco1)c1ccc2c(c1)N(Cc1ccccc1)C(=O)CS2,2%,-6%,-1%,6%[12.7 µM],-16%,-2
